According to PubChem BioAssay (NCI):
This is part of a sample that, as a whole, favours compounds with a hit. Of some 79,000 tested, about 15% had one in any assay. A number with no mark means an inactive call. Calls of active or inactive are those of the source. No stated cut-off is given here; in the data, active means growth inhibition above about 70%; inactive means the rest.

What was measured:
[1] = NCI Yeast Anticancer Drug Screen. Data for the rad50 strain (AID 155);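 further: 0% = growth of vehicle-only cultures of the same strain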; settings: S. cerevisiae rad50 strain growth inhibition, stronger effect = higher value
Outline: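 Genetically altered yeast (DNA repair pathway); compound treatment; growth inhibition vs vehicle ctrl.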

[2] = NCI Yeast Anticancer Drug Screen. Data for the mec2-1 strain (AID 157); settings: S. cerevisiae mec2-1 strain, stronger effect = higher value
Outline: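 mec2-1 yeast strain, carrying an alteration in DNA damage repair or cell cycle control, was exposed to compounds; growth inhibition was measured relative to vehicle-treated controls.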

[3] = NCI Yeast Anticancer Drug Screen. Data for the sgs1 mgt1 strain (AID 161);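 further: 0% = growth of cultures given vehicle only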; settings: S. cerevisiae sgs1 mgt1 strain, stronger effect = higher value
Outline: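 This yeast growth screen uses a strain with defined DNA-repair lesions; compound-treated growth is compared with vehicle-treated growth.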

[4] = NCI Yeast Anticancer Drug Screen. Data for the cln2 rad14 strain (AID 165);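 further: 0% = growth equal to vehicle treated cultures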; settings: S. cerevisiae cln2 rad14 strain, stronger effect = higher value
Outline: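 Yeast carrying cln2 and rad14 alterations (cell cycle control and DNA damage repair) were exposed to compounds. Growth inhibition was measured against vehicle-treated controls.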

[5] = NCI Yeast Anticancer Drug Screen. Data for the bub3 strain (AID 167); settings: S. cerevisiae bub3 mutant strain, stronger effect = higher value
Outline: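 Yeast carrying a defined mutation is treated with each compound, and growth is compared with that of vehicle-exposed cells to give inhibition.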

[6] = NCI Yeast Anticancer Drug Screen. Data for the mlh1 rad18 strain (AID 175); settings: S. cerevisiae mlh1 rad18 strain growth inhibition, stronger effect = higher value
Outline: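 Growth inhibition of the yeast strain was measured after compound exposure and expressed relative to vehicle-treated controls. The strain carries defined defects in DNA damage repair.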

[7] = at 5.0 µM (retest, dose inferred, filed as 0.5)
[8] = at 50.0 µM (retest, dose inferred, filed as 5.0)

| Structure (SMILES) | growth inhibition [1, 7] | growth inhibition [1, 8] | growth inhibition ([1]; at 50.0 µM) | growth inhibition [2, 7] | growth inhibition [2, 8] | growth inhibition ([2]; at 50.0 µM) | growth inhibition [3, 7] | growth inhibition [3, 8] | growth inhibition ([3]; at 50.0 µM) | growth inhibition [4, 7] | growth inhibition [4, 8] | growth inhibition ([4]; at 50.0 µM) | growth inhibition [5, 7] | growth inhibition [5, 8] | growth inhibition ([5]; at 50.0 µM) | growth inhibition [6, 7] | growth inhibition [6, 8] | growth inhibition ([6]; at 50.0 µM) |
| --- | --- | --- | --- | --- | --- | --- | --- | --- | --- | --- | --- | --- | --- | --- | --- | --- | --- | --- |
| Clc1ccc(-c2csc(NCC3CCCO3)n2)cc1 (stereo not given) | 46% | 60% | 66.4% | 27% | 57% | 39% | 34% | 83% (active) | 77.2% (active) | 27% | 53% | 63.2% | 39% | 82% (active) | 73.9% (active) | 44% | 70% (active) | 62.4% |
| COc1ccccc1/C=C1\C=Cc2ccccc21 | -3% | 6% | 31.9% | 0% | -1% | 49.5% | -4% | 8% | 44.2% | -1% | -14% | 26.2% | 3% | -1% | 78% (active) | -3% | 7% | 70.4% (active) |
| C/C(=N\NC(=S)N1CCN(C2CCCCC2)CC1)c1ccccn1 | -3% | 64% | 99% (active) | -14% | 76% (active) | 98.7% (active) | -4% | 98% (active) | 98.5% (active) | 12% | 59% | 97.1% (active) | -16% | 51% | 96.6% (active) | 15% | 85% (active) | 95.7% (active) |
| CN(C)CCCSc1c2ccccc2nc2cccc([N+](=O)[O-])c12 | 2% | 10% | 3.65% | 0% | -1% | -9.4% | -8% | -3% | 7.5% | 12% | 18% | -47.8% | 14% | 8% | -43.5% | 2% | -5% | 20.6% |
| c1ccc2c(c1)Cc1nc3ccccc3nc1-2 | -33% | 93% (active) | 98.3% (active) | -42% | 93% (active) | 98.2% (active) | -59% | 86% (active) | 90.6% (active) | -56% | 88% (active) | 90% (active) | -65% | 90% (active) | 97.4% (active) | -118% | 92% (active) | 97.8% (active) |
| CCCc1cc2c(cc1COc1ccccc1C(=O)O)OCO2 | -1% | 49% | 56.4% | -4% | 52% | 59.8% | -7% | 25% | 38.4% | -2% | 51% | 33.4% | -6% | 31% | 25.4% | -2% | 58% | 61.4% |
| [O-][N+]1=C2CCC/C(=N/O)C2(O)C2CCCCC21N1CCOCC1 (stereo not given) | 26% | 20% | -8.05% | 29% | 19% | -39.8% | 24% | 21% | -2.1% | 23% | 26% | 25.5% | 22% | 14% | -7.1% | 28% | 26% | -3.2% |
| C=CCCCCn1c2ccccc2c2c(C)c3c[n+](C)ccc3c(C)c21 | 99% (active) | 99% (active) | 89.7% (active) | 99% (active) | 99% (active) | 91.8% (active) | 97% (active) | 97% (active) | 90.3% (active) | 100% (active) | 100% (active) | 90.7% (active) | 98% (active) | 98% (active) | 91.4% (active) | 98% (active) | 98% (active) | 88.8% (active) |
| O=C(CCC(O)(c1ccccc1)c1ccccc1)c1ccccc1 | -4% | 97% (active) | 65.8% | -13% | 98% (active) | -11.9% | -11% | 98% (active) | 13.2% | -89% | 99% (active) | -27.2% | -9% | 46% | 4.9% | -3% | 98% (active) | 70.5% (active) |
| C=C(C)/C([O-])=N/[N+](C)(C)CC(O)CCCCCCCCCCCC (stereo not given) | 34% | 98% (active) | 91.7% (active) | 32% | 99% (active) | 91.5% (active) | 60% | 99% (active) | 92.2% (active) | 57% | 99% (active) | 90.3% (active) | 67% | 99% (active) | 91.5% (active) | 31% | 98% (active) | 90.2% (active) |
| CCOC(=O)/C(=C\c1ccccc1)C(=O)CCN1CCOCC1 | 37% | 99% (active) | 95.5% (active) | 24% | 99% (active) | 84.5% (active) | 12% | 99% (active) | 41% | 45% | 99% (active) | 75.9% (active) | 20% | 99% (active) | 76% (active) | 10% | 99% (active) | 84.8% (active) |
| COc1ccc(-c2c(C(=O)O)[nH]c3ccccc23)cc1 | 38% | 90% (active) | 96.8% (active) | 12% | 87% (active) | 97.5% (active) | 35% | 98% (active) | 97.5% (active) | 25% | 88% (active) | 98.5% (active) | 58% | 98% (active) | 96.2% (active) | 65% | 97% (active) | 99% (active) |
| COC(=O)c1nnn(-c2cccc(C(F)(F)F)c2)c1C(=O)c1ccc(Cl)c(Cl)c1 | -3% | 98% (active) | 97.7% (active) | 8% | 98% (active) | 80% (active) | -5% | 99% (active) | 97.7% (active) | 9% | 95% (active) | 59.2% | 16% | 98% (active) | 89.4% (active) | 4% | 98% (active) | 97% (active) |
| Cc1cc([N+](=O)[O-])cc(C)[n+]1[O-] | 13% | 67% | 82.5% (active) | 0% | 12% | 50.1% | 17% | 80% (active) | 91.2% (active) | 3% | 53% | 44.8% | 0% | -14% | 6.55% | 20% | 60% | 84.2% (active) |
| COc1cc(C2C(Cl)C(=O)N2NC(=O)c2ccccc2O)cc(OC)c1OC (stereo not given) | -8% | 77% (active) | 76.3% (active) | -10% | 70% (active) | 70.5% (active) | 1% | 81% (active) | 78.8% (active) | -2% | 40% | 35.2% | -11% | 48% | 80.8% (active) | 6% | 87% (active) | 78.8% (active) |
| Cc1ccc(NC(=S)SCc2ccc3c(c2)OCO3)cc1Cl | 19% | 96% (active) | 98.9% (active) | 15% | 99% (active) | 99.5% (active) | 16% | 98% (active) | 99% (active) | -7% | 97% (active) | 98.8% (active) | 15% | 99% (active) | 99.2% (active) | 39% | 97% (active) | 99.2% (active) |
| C=CCOC(=O)SC(=S)OCN(C)C | 3% | 98% (active) | 99.2% (active) | -3% | 99% (active) | 99.4% (active) | 1% | 99% (active) | 99.4% (active) | 4% | 99% (active) | 98.6% (active) | -1% | 98% (active) | 99.3% (active) | 1% | 99% (active) | 99.1% (active) |
| FC1(F)C2=C(SC3=C(S2)C(F)(F)C3(F)F)C1(F)F | 9% | 99% (active) | 99.2% (active) | -4% | 98% (active) | 70.5% (active) | 38% | 100% (active) | 99.1% (active) | 6% | 95% (active) | 74.9% (active) | -7% | 95% (active) | 97.7% (active) | 19% | 97% (active) | 97.7% (active) |
| COc1ccc(CSC(=S)Nc2ccc(SC)c(Cl)c2)cc1 | 50% | 90% (active) | 96.4% (active) | 23% | 96% (active) | 98.1% (active) | 62% | 94% (active) | 97% (active) | -10% | 88% (active) | 94.5% (active) | 16% | 97% (active) | 97% (active) | 65% | 94% (active) | 97.9% (active) |
| O=C(OC1C2CCC2C2CC21)c1ccc([N+](=O)[O-])cc1[N+](=O)[O-] (stereo not given) | 26% | 95% (active) | 36% | 14% | 99% (active) | 37.5% | 24% | 98% (active) | 59.1% | 6% | 99% (active) | 39.5% | -5% | 93% (active) | 37.2% | 25% | 98% (active) | 62.9% |
